Measurements taken from PubChem BioAssay (NCI).
This is part of a sample that, as a whole, favours compounds with a hit. Of some 83,000 tested, about 20% had one in any assay.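 Interpretation: 100, growth as untreated; towards 0, rising growth inhibition; 0, no net growth; 0 to -100, cell death. Compounds scoring below 10 were considered active.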 Values without a mark were called inactive. Activity calls are given as the source filed them.

Each molecule was assayed on HL-60(TB) leukemia (assay: NCI-60 one-dose screen, 48 h (100 = growth as untreated, 0 = no growth, -100 = all killed)). Details: 10 µM unless noted.

**Q.** How did the growth turn out when `Cc1cc2nc(-c3c(N)ncc(C#N)c3-c3ccc(Cl)cc3)[nH]c2cc1C` was run?
**A.** 89.5%

**Q.** With `COc1ccc(-c2[nH]ncc2/C=C/c2cc(C(F)(F)F)[nH]c(=O)n2)cc1` as the molecule, how does the growth read?
**A.** 92%

**Q.** Which growth does the source give for `CC(=O)Oc1cc(C)c(OC(C)=O)c(C)c1C` here?
**A.** 101%

**Q.** How did the growth turn out when `COc1cc(/C=N\NC(=O)CN2CCN(c3cc4c(cc3F)c(=O)c(C(=O)N/N=C/c3cc(OC)c(OC)c(OC)c3)cn4C3CC3)CC2)cc(OC)c1OC` was run?
**A.** -10.2% (active)
